Test results published in PubChem BioAssay (Tox21).
Records with an inconclusive call do not appear. Where a call stands in place of a potency, no number is given. Calls of active or inactive are those of the source. Unless noted, the call rests on the fitted dose curve; in most records, active means well fitted curve in the direction sought with a large enough effect in the repeat runs; inconclusive means weak or mixed curves; inactive means no such curve, though single readings can be large; an effect the other way counts as inactive or inconclusive.

What was measured:
[1] = qHTS assay to identify small molecule antagonists of the estrogen receptor alpha (ER-alpha) signaling pathway using the BG1 cell line in the presence of 0.1 nM 17-beta-estradiol - cell viability counter screen (AID 1259241); further: nearly all actives have a fitted effect of over 40% in size; further: potency means the concentration at half of the fitted maximal effect
Outline: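 CellTiter-Fluor read (30 min, 37C) on ER-alpha/ERE-luc VM7Luc4E2 cells; 22 hr compound treatment; agonist 0.1 nM E2 final; same-well multiplex.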

[2] = target: Androgen receptor (Homo sapiens) (UniProt P10275); test: qHTS assay to identify small molecule antagonists of the androgen receptor (AR) signaling pathway using the MDA cell line in the presence of 0.5 nM R1881 (AID 1259243); further: nearly all actives have a fitted effect of over 50% in size; further: potency means the concentration at half of the fitted maximal effect
Outline: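 Steps: seed MDA-kb2 cells, incubate 5 hr at 37C; pin-transfer compounds in DMSO; add R1881 to 0.5 nM final; incubate 16 hr; add ONE-Glo, wait 30 min at room temperature; read luminescence.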

[3] = target: Estrogen receptor (Homo sapiens) (UniProt P03372); test: qHTS assay to identify small molecule antagonists of the estrogen receptor alpha (ER-alpha) signaling pathway using the BG1 cell line in the presence of 0.1 nM 17-beta-estradiol (AID 1259244); further: nearly all actives have a fitted effect of over 50% in size; further: potency means the concentration at half of the fitted maximal effect
Outline: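 After 5 days in hormone-depleted medium (charcoal-stripped serum, no phenol red), VM7Luc4E2 cells were seeded, incubated 24 h, then co-treated with compound and 0.1 nM (final) estradiol for 22 h before luminescence detection.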

[4] = qHTS assay to identify small molecule phospholipidosis (PLD) inducers (AID 1259344; active means well fitted curve in the direction sought with a large enough effect; an effect the other way counts as inactive or inconclusive; further: potency means the concentration at half of the fitted maximal effect)
Outline: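 Fluorescent phospholipid staining (LipidTOX Red) measured by automated microscopy in fixed HepG2 cells after 24 h treatment; nuclei counterstained with Hoechst 33342; amiodarone as reference inducer.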

[5] = qHTS assay to identify small molecule HDAC inhibitors (AID 1259364); further: nearly all actives have a fitted effect of over 45% in size; further: potency means the concentration at half of the fitted maximal effect
Outline: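 Homogeneous cell-based luminescent assay of endogenous class I/II HDAC activity; HCT-116 cells, 2 h compound exposure, 30 min HDAC-Glo development at RT.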

[6] = qHTS assay to identify small molecule HDAC inhibitors - cell viability counter screen (AID 1259365); further: nearly all actives have a fitted effect of over 50% in size; further: potency means the concentration at half of the fitted maximal effect
Outline: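 To flag cytotoxic hits, 1,500 wild-type HCT-116 cells per well, plated the day before, receive test compounds for 2hr at 37 C before CellTiter-Glo reagent and a luminescence read.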

[7] = qHTS assay to identify small molecule agonists of the sonic hedgehog signaling (Shh) pathway - cell viability counter screen (AID 1259366); further: nearly all actives have a fitted effect of over 50% in size; further: potency means the concentration at half of the fitted maximal effect
Outline: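 Fluorescence from CellTiter-Fluor reports live cells in this counter screen. NIH/3T3-derived Gli1-Luc reporter cells receive test compounds for 24hr at 37C; reagent goes in at 23hr.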

[8] = qHTS assay to identify small molecule antagonists of the sonic hedgehog signaling (Shh) pathway - cell viability counter screen (AID 1259367); further: nearly all actives have a fitted effect of over 55% in size; further: potency means the concentration at half of the fitted maximal effect
Outline: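 Using CellTiter-Fluor, viability of Gli1-Luc reporter 3T3 cells is read by fluorescence in the wells used for the Shh luciferase assay. Treatment lasts 23 hr with conditioned medium, then reagent 1 hr at 37C.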

[9] = qHTS assay to identify small molecule agonists of the sonic hedgehog signaling (Shh) pathway (AID 1259368; calls by dose curve;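 further: NIH/3T3-derived 3T3Gli1-Luc cells carrying a stable Gli1-driven firefly luciferase reporter; series mostly up to about 92 µM; nearly all actives have a fitted effect of over 15% in size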)
Outline: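 Steps: seed 3T3 Gli1-Luc cells, incubate 4 hr at 37 C, pin-transfer compounds in DMSO alongside a positive control, incubate 24 hr, add luciferase detection reagent, wait 30 min at room temperature, read luminescence.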

[10] = target: Estrogen receptor beta (Homo sapiens) (UniProt Q92731); test: qHTS assay to identify small molecule agonists of the estrogen receptor beta (ER-beta) signaling pathway (AID 1259377; active means well fitted activation curve with a large enough effect in the signal ratio in the repeat runs, not every such curve was filed as active; the % refers to the signal ratio)
Outline: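 Screening used GripTite ER-beta-UAS-bla cells held in 2% charcoal-stripped FBS medium. After overnight (16 hr) compound incubation at 37C, beta-lactamase activity was detected with a FRET substrate by fluorescence.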

[11] = target: Estrogen receptor beta (Homo sapiens) (UniProt Q92731); test: qHTS assay to identify small molecule antagonists of the estrogen receptor beta (ER-beta) signaling pathway (AID 1259378; active means well fitted inhibition curve with a large enough effect in the signal ratio in the repeat runs, not every such curve was filed as active; the % refers to the signal ratio; further: potency means the concentration at half of the fitted maximal effect)
Outline: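 Antagonist mode: compounds added to beta-lactamase reporter HEK293T ER-beta-UAS cells stimulated with E2 (1nM final), 16 hr at 37C. LiveBLAzer B/G FRET substrate, 2 hours room temperature, fluorescence read-out.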

[12] = qHTS assay to identify small molecule agonists of the estrogen receptor beta (ER-beta) signaling pathway - cell viability counter screen (AID 1259380); further: nearly all actives have a fitted effect of over 30% in size; further: potency means the concentration at half of the fitted maximal effect
Outline: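 Same-well viability counter screen. Cells: ER-beta-UAS-bla HEK293T, plated 6 hr before compound, in 2% charcoal-stripped FBS. Compound exposure 16 hr, 37C; viability by CellTiter-Glo luminescence after 30 min at room temperature.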

[13] = target: Androgen receptor (Homo sapiens) (UniProt P10275); test: qHTS assay to identify small molecule agonists of the androgen receptor (AR) signaling pathway in the presence of an antagonist (AID 1259381; calls by dose curve; further: nearly all actives have a fitted effect of over 15% in size)
Outline: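 Cells are MDA-kb2 (human breast carcinoma, MMTV-luc, AR/GR responsive). Nilutamide is present at 3.0uM final throughout; compounds are added at 15 concentrations and incubated 16hr at 37C before ONE-Glo luminescence detection.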

[14] = qHTS assay to identify small molecule antagonists of the estrogen receptor beta (ER-beta) signaling pathway - cell viability counter screen (AID 1259382); further: nearly all actives have a fitted effect of over 55% in size; further: potency means the concentration at half of the fitted maximal effect
Outline: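 Following a 6 hr plating period, HEK293T cells carrying a UAS-driven beta-lactamase reporter under ER-beta control received compounds and 1nM E2 (final). After 16 hr at 37C and 2 hr substrate loading, CellTiter-Glo luminescence indicated viability.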

[15] = target: Estrogen receptor (Homo sapiens) (UniProt P03372); test: qHTS assay to identify small molecule agonists of the estrogen receptor alpha (ER-alpha) signaling pathway in the presence of an antagonist (AID 1259383; calls by dose curve; further: top concentration of the series differs between compounds; nearly all actives have a fitted effect of over 15% in size)
Outline: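 Cells are hormone-deprived for 5 days (charcoal-stripped FBS, no phenol red), plated for 24hr, spiked with 10.0nM ICI-182,780, then dosed at 15 concentrations. After 22hr at 37C, ONE-Glo luminescence reports ERE-luciferase activity.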

[16] = qHTS assay to identify small molecule agonists or antagonists of the thyroid stimulating hormone receptor (TSHR) signaling pathway - wild type cell line counter screen (AID 1259384; calls by dose curve)
Outline: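 Counter screen in untransfected Hek293: compounds (15-point titration, triplicate) plus phosphodiesterase inhibitor Ro20-1724 added after 18 h plating; 30 min RT. Intracellular cAMP via competitive d2/cryptate immunoassay, 1 h incubation.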

[17] = qHTS assay to identify small molecule agonists of the androgen receptor (AR) signaling pathway in the presence of an antagonist - cell viability counter screen (AID 1259379); further: nearly all actives have a fitted effect of over 25% in size; further: potency means the concentration at half of the fitted maximal effect
Outline: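 Fluorescence from CellTiter-Fluor, added after 15 hr and read 1 hr later, gave cell viability. Cells were MDA-kb2 exposed to compounds (15 concentrations) in the presence of 3.0uM nilutamide at 37C, 0% CO2.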

[18] = target: Thyrotropin receptor (Homo sapiens) (UniProt P16473); test: qHTS assay to identify small molecule antagonists of the thyroid stimulating hormone receptor (TSHR) signaling pathway (AID 1259385; calls by dose curve; further: nearly all actives have a fitted effect of over 20% in size)
Outline: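 Antagonist mode: compound-treated TSHR-expressing HEK293 cells were stimulated with 1.5 ng/mL TSH (final) in presence of Ro20-1724 for 30 min at RT. HTRF cAMP detection after 1 h; each compound tested at 15 concentrations, triplicate.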

[19] = qHTS assay to identify small molecule antagonists of the sonic hedgehog signaling (Shh) pathway (AID 1259369; calls by dose curve; further: nearly all actives have a fitted effect of over 45% in size; further: potency means the concentration at half of the fitted maximal effect)
Outline: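 Inhibition of Shh signalling is measured as reduced Gli1-response-element firefly luciferase output in an NIH/3T3-derived stable reporter clone stimulated with conditioned medium for 24hr.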

Thyrotropin receptor (Homo sapiens), sequence (P16473 whole entry, looked up): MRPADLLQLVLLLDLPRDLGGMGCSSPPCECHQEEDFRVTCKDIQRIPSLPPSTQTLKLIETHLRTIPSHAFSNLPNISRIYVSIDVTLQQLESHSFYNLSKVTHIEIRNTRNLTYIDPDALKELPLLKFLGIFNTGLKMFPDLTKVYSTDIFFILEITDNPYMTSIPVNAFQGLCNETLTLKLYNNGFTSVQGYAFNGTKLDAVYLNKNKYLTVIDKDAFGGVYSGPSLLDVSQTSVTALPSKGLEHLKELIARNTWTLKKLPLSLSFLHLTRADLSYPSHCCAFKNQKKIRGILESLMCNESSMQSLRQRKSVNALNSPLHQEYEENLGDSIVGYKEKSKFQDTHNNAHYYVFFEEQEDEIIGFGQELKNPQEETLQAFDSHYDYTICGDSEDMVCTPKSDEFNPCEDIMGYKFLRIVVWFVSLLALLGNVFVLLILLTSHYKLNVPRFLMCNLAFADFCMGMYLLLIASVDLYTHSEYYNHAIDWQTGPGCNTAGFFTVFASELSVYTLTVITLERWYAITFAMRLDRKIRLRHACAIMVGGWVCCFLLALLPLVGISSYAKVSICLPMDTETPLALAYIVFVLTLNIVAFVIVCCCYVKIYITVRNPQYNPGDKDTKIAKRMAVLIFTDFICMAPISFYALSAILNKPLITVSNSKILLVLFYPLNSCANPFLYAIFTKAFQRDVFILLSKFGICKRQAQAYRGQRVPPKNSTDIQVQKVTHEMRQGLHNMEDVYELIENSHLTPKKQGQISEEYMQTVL
Androgen receptor (Homo sapiens), sequence (P10275 whole entry, looked up): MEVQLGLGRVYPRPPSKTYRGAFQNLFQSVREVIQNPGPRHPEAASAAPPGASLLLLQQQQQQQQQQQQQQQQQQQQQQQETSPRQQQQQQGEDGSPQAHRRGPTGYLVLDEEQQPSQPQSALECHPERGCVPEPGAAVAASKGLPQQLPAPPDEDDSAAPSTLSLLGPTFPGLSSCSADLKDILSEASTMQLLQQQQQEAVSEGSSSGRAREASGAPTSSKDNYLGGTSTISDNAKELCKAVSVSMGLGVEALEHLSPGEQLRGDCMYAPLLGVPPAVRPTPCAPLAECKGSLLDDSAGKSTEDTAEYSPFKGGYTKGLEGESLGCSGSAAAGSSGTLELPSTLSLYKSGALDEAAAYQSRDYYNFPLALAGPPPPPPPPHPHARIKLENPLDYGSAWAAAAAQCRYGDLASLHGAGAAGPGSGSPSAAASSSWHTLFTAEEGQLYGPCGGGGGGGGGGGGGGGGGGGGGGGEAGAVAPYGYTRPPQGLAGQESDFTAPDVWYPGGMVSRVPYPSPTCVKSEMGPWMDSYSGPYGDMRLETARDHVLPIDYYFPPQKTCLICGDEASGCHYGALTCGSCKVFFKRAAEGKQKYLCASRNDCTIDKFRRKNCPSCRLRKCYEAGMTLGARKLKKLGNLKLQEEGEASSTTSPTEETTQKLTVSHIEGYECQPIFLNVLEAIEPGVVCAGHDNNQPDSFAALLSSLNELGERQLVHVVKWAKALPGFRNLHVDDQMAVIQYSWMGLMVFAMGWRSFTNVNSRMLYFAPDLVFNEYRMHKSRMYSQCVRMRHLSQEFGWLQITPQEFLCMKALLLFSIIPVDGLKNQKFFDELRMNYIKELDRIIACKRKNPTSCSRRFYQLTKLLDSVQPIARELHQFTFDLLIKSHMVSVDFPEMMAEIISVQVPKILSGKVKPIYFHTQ
Estrogen receptor beta (Homo sapiens), sequence (Q92731 whole entry, looked up): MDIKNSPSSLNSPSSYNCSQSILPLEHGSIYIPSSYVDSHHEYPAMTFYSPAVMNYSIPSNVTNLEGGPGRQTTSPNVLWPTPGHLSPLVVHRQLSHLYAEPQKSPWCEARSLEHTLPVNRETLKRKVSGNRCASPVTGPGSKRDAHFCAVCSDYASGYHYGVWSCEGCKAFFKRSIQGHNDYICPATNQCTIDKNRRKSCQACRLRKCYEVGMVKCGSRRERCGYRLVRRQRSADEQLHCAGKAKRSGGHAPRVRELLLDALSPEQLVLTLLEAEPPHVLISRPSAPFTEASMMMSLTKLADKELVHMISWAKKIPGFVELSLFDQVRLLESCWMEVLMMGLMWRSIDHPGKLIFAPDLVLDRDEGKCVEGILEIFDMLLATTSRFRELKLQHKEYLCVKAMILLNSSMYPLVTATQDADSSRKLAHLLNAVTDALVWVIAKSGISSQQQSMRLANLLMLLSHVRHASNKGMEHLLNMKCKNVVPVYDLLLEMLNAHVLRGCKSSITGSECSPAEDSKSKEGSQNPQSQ
Estrogen receptor (Homo sapiens), sequence (P03372 whole entry, looked up): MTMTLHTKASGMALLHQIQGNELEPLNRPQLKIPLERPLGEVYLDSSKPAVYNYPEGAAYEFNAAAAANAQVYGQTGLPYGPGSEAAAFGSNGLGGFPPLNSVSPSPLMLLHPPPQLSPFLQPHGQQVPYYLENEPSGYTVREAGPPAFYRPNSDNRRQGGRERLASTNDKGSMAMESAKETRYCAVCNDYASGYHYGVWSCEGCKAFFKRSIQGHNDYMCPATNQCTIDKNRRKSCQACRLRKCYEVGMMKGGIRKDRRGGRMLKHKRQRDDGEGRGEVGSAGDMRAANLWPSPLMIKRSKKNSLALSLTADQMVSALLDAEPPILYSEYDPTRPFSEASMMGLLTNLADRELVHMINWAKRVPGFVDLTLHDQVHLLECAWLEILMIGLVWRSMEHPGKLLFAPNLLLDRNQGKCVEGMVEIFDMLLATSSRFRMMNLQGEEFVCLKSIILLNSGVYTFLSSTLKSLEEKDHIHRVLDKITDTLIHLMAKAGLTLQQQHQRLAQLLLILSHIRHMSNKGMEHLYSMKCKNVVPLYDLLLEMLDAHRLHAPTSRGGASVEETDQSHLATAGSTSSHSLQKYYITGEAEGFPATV

Compound | Potency [1] | Potency [2] | Potency [3] | Potency [4] | Potency [5] | Potency [6] | Potency [7] | Potency [8] | Potency [9] | Potency [10] | Potency [11] | Potency [12] | Potency [13] | Potency [14] | Potency [15] | outcome [16] | Potency [17] | Potency [18] | Potency [19]
OCCN1CCN(CC/C=C2/c3ccccc3Sc3ccc(C(F)(F)F)cc32)CC1 | inactive | 26.6 µM (active) | inactive | 10 µM (active) | inactive | inactive | 21.1 µM (active) | inactive | inactive | inactive | 11.9 µM (active) | 21.1 µM (active) | inactive | 26.6 µM (active) | inactive | inactive |  |  | 
Clc1ccc(C(Cn2ccnc2)OCc2ccc(Sc3ccccc3)cc2)c(Cl)c1 (stereo not given) | inactive |  | inactive |  | inactive | inactive | inactive | inactive | inactive | inactive | inactive | inactive |  |  | inactive | inactive | inactive |  | 
CN(C)c1ccc(C2(c3ccc(N(C)C)cc3)OC(=O)c3cc(N(C)C)ccc32)cc1 | inactive | inactive | inactive |  | inactive | inactive | inactive | inactive | inactive |  | inactive | inactive | inactive |  | inactive | inactive | inactive | inactive | 
COC(=O)C1=C(C)NC(C)=C(C(=O)OCCc2ccc(N3CCN(C(c4ccccc4)c4ccccc4)CC3)cc2)C1c1cccc([N+](=O)[O-])c1 (stereo not given) | inactive | inactive | inactive |  | inactive | inactive | inactive | inactive | inactive |  |  | inactive | inactive |  | inactive |  | inactive |  | inactive
Oc1ccc(N=Nc2ccccc2)cc1 | inactive | 31 µM (active) | inactive |  | 2.77 µM (active) | inactive | 27.7 µM (active) |  | inactive |  |  |  | inactive |  |  | inactive | 24.7 µM (active) | inactive | 43.8 µM (active)
O=C(Nc1cccc(C(F)(F)F)c1)c1cc(Br)cc(Br)c1O | inactive |  | 4.86 µM (active) | inactive | 3.86 µM (active) | inactive | inactive |  | inactive |  |  | 24.3 µM (active) |  | 27.3 µM (active) | inactive | inactive | 4.33 µM (active) | inactive | 1.72 µM (active)
CCCN(CCC)c1c([N+](=O)[O-])cc(C(F)(F)F)c(N)c1[N+](=O)[O-] | 60.9 µM (active) |  | 54.3 µM (active) |  | inactive | 60.9 µM (active) | 48.4 µM (active) | 60.9 µM (active) | inactive |  |  | 21.6 µM (active) |  | 30.5 µM (active) | inactive | inactive |  |  | 21.6 µM (active)
Oc1ccc(C2(c3ccc(O)cc3)CC3CC2C2CCCC32)cc1 (stereo not given) | inactive | 52.3 µM (active) | 0.117 µM (active) |  | inactive | inactive | 58.7 µM (active) |  | inactive |  |  | 26.2 µM (active) | inactive | 26.2 µM (active) | inactive |  |  |  | 20.8 µM (active)
Fc1ccc([C@@H]2CCNC[C@H]2COc2ccc3c(c2)OCO3)cc1 | inactive | inactive | inactive | inactive | inactive | inactive | inactive | inactive | inactive |  |  | 33.5 µM (active) | inactive | 26.6 µM (active) | inactive | inactive |  | inactive | inactive
Cc1cc2c(cc1C(F)(F)F)N(C(=O)Nc1ccc(Oc3cccnc3C)nc1)CC2 | inactive |  | 31.1 µM (active) |  | inactive | inactive | inactive | inactive | inactive |  | 19.6 µM (active) |  |  |  | inactive |  | 55.3 µM (active) |  | 
COc1cccc2c1C(=O)c1c(O)c3c(c(O)c1C2=O)C[C@@](O)(C(=O)CO)C[C@@H]3O[C@H]1C[C@H](N)[C@H](O[C@@H]2CCCCO2)[C@H](C)O1 | 13.3 µM (active) | 2.11 µM (active) | inactive | inactive | 11.9 µM (active) | inactive | 11.9 µM (active) | 11.9 µM (active) | inactive |  |  |  | inactive |  | inactive | inactive |  | inactive | 
CCCCCCCCCCCCCCCC[N+](C)(C)CCN(Cc1ccc(OC)cc1)c1ncccn1 | inactive |  | inactive | inactive | inactive |  |  |  | inactive |  |  | 11.9 µM (active) |  | 13.3 µM (active) | inactive | inactive |  |  | 2.66 µM (active)
C=C(C)C(=O)OCC[N+](C)(C)C | inactive | 30.5 µM (active) |  |  | inactive | inactive | inactive |  | inactive | inactive | inactive | inactive | inactive | inactive |  | inactive |  |  | inactive
CC1(C)CCC(C)(C)c2cc(C(=O)Nc3ccc(C(=O)O)cc3)ccc21 | inactive | inactive | inactive |  | inactive |  |  |  | inactive | inactive | 43.3 µM (active) |  | inactive | inactive | inactive | inactive | inactive |  | 
Oc1cccc(-c2c3nc(c(-c4cccc(O)c4)c4ccc([nH]4)c(-c4cccc(O)c4)c4nc(c(-c5cccc(O)c5)c5ccc2[nH]5)CC4)C=C3)c1 | 3.35 µM (active) | 29.8 µM (active) |  | inactive |  |  | 13.3 µM (active) | 13.3 µM (active) | inactive |  | 26.6 µM (active) | 8.41 µM (active) | inactive | 21.1 µM (active) | inactive | inactive | 8.41 µM (active) |  | 16.8 µM (active)
